Source: PubChem BioAssay (EPA / NIEHS)
Active and inactive are the calls of the source. How the source made its calls: active means hit-call score of the fitted dose curve at least 0.9, where 1 is the maximum; inactive means score below 0.9.

Experiments:
Conditions in all cases: mRNA level, 48 h; actives raise or lower the signal
[1] = read-out: Glutathione S-transferase M3 (GSTM3), GSTM3 (gene 2947); experiment: LTEA_HepaRG_GSTM3: Life Technologies and Expression Analysis (LTEA) Assay for Glutathione S-transferase M3 (GSTM3) using HepaRG (AID 2283501)
Procedure, shortened: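 Differentiated HepaRG cells in serum-free induction medium were exposed in duplicate for 48 h to 8 half-log concentrations up to 100 uM in 0.5% DMSO. GSTM3 mRNA was measured by TaqMan qRT-PCR, normalized to ACTB/GAPDH/POLR2A, and fitted bidirectionally versus DMSO.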

[2] = read-out: Heat shock 70 kDa protein 1 (HSPA1A), gene 3303; experiment: LTEA_HepaRG_HSPA1A: Life Technologies and Expression Analysis (LTEA) Assay for Heat shock 70 kDa protein 1 (HSPA1A) using HepaRG (AID 2283502)
Procedure, shortened: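 An oxidative-stress marker readout: HepaRG cells treated 48 h in duplicate with an eight-point series (highest 100 uM) had HSPA1A mRNA quantified by TaqMan qRT-PCR. Activity was fitted in both directions using 0.5% DMSO as baseline.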

[3] = read-out: 3-Hydroxy-3-Methylglutaryl-CoA Synthase 2 (HMGCS2), HMGCS2 (gene 3158); experiment: LTEA_HepaRG_HMGCS2: Life Technologies and Expression Analysis (LTEA) Assay for 3-Hydroxy-3-Methylglutaryl-CoA Synthase 2 (HMGCS2) using HepaRG (AID 2283504)
Procedure, shortened: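 Differentiated human HepaRG cells were exposed in duplicate for 48 h in serum-free induction medium to eight concentrations (top 100 uM, half-log steps, 0.5% DMSO). HMGCS2 mRNA was quantified by TaqMan qRT-PCR, normalised to ACTB, GAPDH and POLR2A, then fitted bidirectionally against DMSO.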

HGF (gene 3082) = experiment: LTEA_HepaRG_HGF: Life Technologies and Expression Analysis (LTEA) Assay for Hepatocyte Growth Facto (HGF) using HepaRG (AID 2283505)
Procedure, shortened: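 Differentiated human HepaRG cells in serum-free induction medium were exposed in duplicate for 48 h to eight concentrations (top 100 uM, half-log steps, 0.5% DMSO). HGF mRNA was quantified by qRT-PCR, normalized to ACTB, GAPDH and POLR2A.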

[4] = read-out: Insulin Like Growth Factor 1 (IGF1), IGF1 (gene 3479); experiment: LTEA_HepaRG_IGF1: Life Technologies and Expression Analysis (LTEA) Assay for Insulin Like Growth Factor 1 (IGF1) using HepaRG (AID 2283506)
Procedure, shortened: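 Endpoint: IGF1 mRNA change by qRT-PCR, housekeeping-normalized, fitted bidirectionally relative to 0.5% DMSO vehicle. Human HepaRG cells were treated 48 h in serum-free induction medium, eight half-log concentrations topping at 100 uM.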

[5] = read-out: Intercellular Adhesion Molecule 1 (ICAM1), ICAM1 (gene 3383); experiment: LTEA_HepaRG_ICAM1: Life Technologies and Expression Analysis (LTEA) Assay for Intercellular Adhesion Molecule 1 (ICAM1) using HepaRG (AID 2283507)
Procedure, shortened: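 Differentiated HepaRG cells in serum-free induction medium were exposed in duplicate for 48 h to eight half-log concentrations up to 100 uM in 0.5% DMSO. Transcript levels were measured by qRT-PCR normalized to ACTB, GAPDH and POLR2A; bidirectional fits relative to DMSO.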

[6] = read-out: Interleukin 6 (IL6), IL6 (gene 3569); experiment: LTEA_HepaRG_IL6: Life Technologies and Expression Analysis (LTEA) Assay for Interleukin 6 (IL6) using HepaRG (AID 2283509)
Procedure, shortened: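 Changes in IL6 mRNA, up or down relative to 0.5% DMSO controls, were derived from concentration-response curves in human HepaRG cells treated for 48 h at up to 100 uM, with ACTB, GAPDH and POLR2A as normalizers.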

[7] = read-out: Insulin-like growth factor-binding protein 1 (IGFBP1), IGFBP1 (gene 3484); experiment: LTEA_HepaRG_IGFBP1: Life Technologies and Expression Analysis (LTEA) Assay for Insulin-like growth factor-binding protein 1 (IGFBP1) using HepaRG (AID 2283508)
Procedure, shortened: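 Differentiated human HepaRG cells in serum-free induction medium were exposed in duplicate for 48 h to eight concentrations, top 100 uM with half-log dilutions, in 0.5% DMSO. Transcript levels came from qRT-PCR normalised to ACTB, GAPDH and POLR2A, fitted bidirectionally against DMSO.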

[8] = read-out: Glutamate-cysteine ligase regulatory (GCLM), GCLM (gene 2730); experiment: LTEA_HepaRG_GCLM: Life Technologies and Expression Analysis (LTEA) Assay for Glutamate-cysteine ligase regulatory (GCLM) using HepaRG (AID 2283500)
Procedure, shortened: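 In this multiplexed HepaRG gene-expression assay, GCLM mRNA change after 48 h treatment (8 concentrations, max 100 uM) was scored against DMSO by bidirectional curve fitting.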

[9] = read-out: growth arrest and DNA damage 45 (GADD45G), GADD45G (gene 10912); experiment: LTEA_HepaRG_GADD45G: Life Technologies and Expression Analysis (LTEA) Assay for growth arrest and DNA damage 45 (GADD45G) using HepaRG (AID 2283499)
Procedure, shortened: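 Differentiated human HepaRG cells in serum-free induction medium were exposed for 48 h to 8 half-log concentrations up to 100 uM in 0.5% DMSO, in duplicate. GADD45G mRNA was measured by TaqMan qRT-PCR, normalised to ACTB, GAPDH and POLR2A, and fitted bidirectionally against DMSO.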

Measured: AC50

CCOP(=S)(OCC)SCSCC
not listed: [7] | [8] | [9]
inactive: all other assays above

CC(Cc1ccc(OCC(=O)O)cc1)NCC(O)c1csc(C(F)(F)F)n1 (stereo not given)
not listed: [7] | [8] | [9]
inactive: all other assays above

CCCCN(CCCC)SN(C)C(=O)Oc1cccc2c1OC(C)(C)C2
not listed: [8] | [9]
inactive: all other assays above

CCOC(=O)c1ccccc1C(=O)OCC
not listed: [7] | [9]
inactive: all other assays above

Nc1ccc(Cl)cc1
not listed: [7] | [8]
inactive: all other assays above

O=[N+]([O-])c1ccccc1
not listed: [7] | [8] | [9]
inactive: all other assays above

CC(C)(C)c1ccc(O)cc1
not listed: HGF (gene 3082) | [7] | [8]
inactive: all other assays above

O=C(O)C(Cl)Cl
not listed: [7] | [8] | [9]
inactive: all other assays above

Cc1ccc(N)cc1N
not listed: [7] | [8] | [9]
inactive: all other assays above

CCN(CC)c1ccccc1
not listed: [7] | [8] | [9]
inactive: all other assays above

CCNc1nc(Cl)nc(NC(C)(C)C)n1
active: [4] 13.1 µM
not listed: [7] | [8] | [9]
inactive: all other assays above

CCC1(c2ccccc2)C(=O)N=C(O)NC1=O (stereo not given)
not listed: [7] | [8] | [9]
inactive: all other assays above

c1cc2c3c(cccc3c1)CC2
not listed: [7] | [8] | [9]
inactive: all other assays above

Cc1ccc([N+](=O)[O-])cc1C
not listed: [7] | [9]
inactive: all other assays above

CSC(C)(C)C=NO
not listed: [7] | [8] | [9]
inactive: all other assays above

ClC(Cl)(Cl)c1ccccc1
not listed: [7] | [8] | [9]
inactive: all other assays above

ClC(Cl)c1ccccc1
not listed: [7]
inactive: all other assays above

Nc1ccc2ccccc2c1
not listed: [7] | [8] | [9]
inactive: all other assays above

c1ccc(OP(Oc2ccccc2)Oc2ccccc2)cc1
not listed: [7] | [8] | [9]
inactive: all other assays above

CCOc1ccc(C(C)(C)COCc2cccc(Oc3ccccc3)c2)cc1
active: [4] 12.4 µM
not listed: [8] | [9]
inactive: all other assays above

ClC1=C(Cl)C2(Cl)C3C(Cl)C(Cl)CC3C1(Cl)C2(Cl)Cl (stereo not given)
active: [3] 31.7 µM | [4] 23.5 µM
not listed: [8] | [9]
inactive: all other assays above
